Epigenetic reg: Quantitative High-Throughput Screen for Regulators of Epigenetic Control; murine LDR cells, GFP reporter derepression, 30 h; Potency, µM (doses to about 53.9 µM), inactives show at the top dose GFP activation, usual class: activators; 280,000 compounds, 0.2% hits; AID 1865, 2009; also: % of control where 0% means no effect; nearly all actives have a fitted effect of over 60% in size
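In this reporter-derepression format, murine cells bearing a silenced integrated CMV-GFP locus incubate with test compound (30 h, 37 C), then are washed and imaged; fluorescent objects of 20–120 um count as induced cells.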
RORg inh: qHTS for inhibitors of ROR gamma transcriptional activity; Nuclear receptor ROR-gamma (Mus musculus), P51450; Drosophila S2 Gal4-RORgamma UAS-luciferase reporter, 20 h; Potency, µM (doses to about 53.6 µM), inactives show top-dose activity change, negative = inhibition, usual class: inhibitors; 310,000 compounds, 5.4% hits; AID 2551, 2010; also: % is scaled to controls: 0 for no effect and ±100 for the full control effect; nearly all actives have a fitted effect of over 60% in size
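Drosophila S2 cells stably expressing Gal4-DBD/mouse RORγ fusion under metallothionein promoter plus UAS-luciferase; compound 1 h, then 700 uM CuSO4 induction for 20 h at ambient temperature; inhibition read as reduced luminescence.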
PINK1 modulator: A Quantitative High throughput Screen to Identify Chemical Modulators of PINK1 Expression; PINK1 immunofluorescence, high-content cytometry, 24 h; Potency, µM (series often up to 76.6 µM), for the others: top-dose activation (PINK1 increase), hits mostly activators; AID 624263, 2012; 410,000 compounds, 0.2% hits; active = well fitted activation curve with a large enough effect; inconclusive = small, poorly fitted or top-dose-only effect; cell line not stated here; also: % of control where 0% means no effect; nearly all actives have a fitted effect of over 65% in size
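Measures PINK1 amount and localization on or inside mitochondria by immunofluorescence. Stable cells get compounds at 5 concentrations for 24 hours before fixation and staining; CCCP controls included.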
ClpP mod: qHTS Assay for Activators of ClpP | ATP-dependent Clp protease proteolytic subunit (Bacillus subtilis (strain 168)), P80244 | Potency, µM (titrated, usually from 57.5 µM), for the others: top-dose activity change, negative = active | 340,000 compounds, 1.9% hits | purified B. subtilis ClpP, FRET peptide cleavage, 20 min; active = well fitted falling curve with a large enough effect; inconclusive = small, poorly fitted or top-dose-only effect; inactive = no such curve, though single readings can be large or run the other way; also: the source files actives as falling curves though it sought activators and does not explain the sign; nearly all actives have a fitted effect of over 65% in size
Target sequence (P80244 whole entry, looked up): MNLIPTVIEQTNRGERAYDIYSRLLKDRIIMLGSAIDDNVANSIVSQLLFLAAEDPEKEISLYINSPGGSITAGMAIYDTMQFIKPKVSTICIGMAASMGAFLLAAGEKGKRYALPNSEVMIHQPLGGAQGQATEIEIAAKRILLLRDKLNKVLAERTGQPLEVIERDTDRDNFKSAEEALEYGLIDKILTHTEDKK
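FRET quenching reversal measured ClpP activation: 10 microg/mL B. subtilis ClpP at pH 8 with the FRET-FV decapeptide, read at 430 nm after 320 nm excitation. The 20-min minus 0-min signal was scaled between DMSO/no-enzyme wells and ADEP (5.8 microM final).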
VP16 counter: VP16 counterscreen qHTS for inhibitors of ROR gamma transcriptional activity; Drosophila S2 Gal4-VP16 UAS-luciferase, luminescence, 20 h; Potency, µM (doses to about 53.6 µM), without a hit: top-dose activity, negative = inhibition, most hits filed as inhibitors; 310,000 compounds, 3.5% hits; AID 2546, 2010;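 also: Gal4-VP16 expression switched on by copper sulfate through the metallothionein promoter; % is scaled to controls: 0 for no effect and ±100 for the full control effect; nearly all actives have a fitted effect of over 50% in size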
Sfp PPTase inh: qHTS Assay for Inhibitors of Bacillus subtilis Sfp phosphopantetheinyl transferase (PPTase); 310,000 compounds, 3.5% hits; Biochemical Sfp PPTase activity, qHTS; Potency, µM, without a hit: largest response in the series, negative = inhibition, hits mostly inhibitors; AID 1490, 2009; 4'-phosphopantetheinyl transferase ffp (Bacillus subtilis), Q9F4F7;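 also: the enzyme is Sfp with the accession as filed and its product quenches rhodamine fluorescence; 0% = enzyme reaction without inhibitor and -100% = no enzyme wells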
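Reaction rates are the 30-min fluorescence difference (ex 525, em 598 nm) in wells containing 15 nM Sfp, 5 uM rhodamine-CoA and 12.5 uM BHQ-2-YbbR at pH 7.6 with 10 mM MgCl2.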
* hit, by the source's call; ? = inconclusive; / = no result given; ! = repeats disagree; [ ] = another dose, or the depositor's remark. Hits are enriched below; roughly 8.1% of the tested compounds scored in any of these assays. Unless noted, calls follow the shape of the dose curve; as a rule, active = well fitted curve in the direction sought with a large enough effect; inconclusive = small, poorly fitted or top-dose-only effect, or another doubt; inactive = no such curve, though single readings can be large; an effect the other way counts as inactive or inconclusive. Potency is read from the fitted curve at half-maximal effect.

SMILES | Epigenetic reg | RORg inh | PINK1 modulator | ClpP mod | VP16 counter | Sfp PPTase inh
O=C(c1ccc(Cn2c(=S)[nH]c3ccc(N4CCOCC4)cc3c2=O)cc1)N1CCN(c2ccc(F)cc2)CC1 | 0% | ? | 2% | 20µM* | 0% | 6%
O=C(Nc1cccc(NC(=S)NC(=O)c2cccs2)c1)c1ccccc1 | 0% | 10µM* | 10% | -4% | ? | -19%
Cc1csc(NC(=O)c2cc3ccccc3o2)n1 | / | / | 4% | -5% | / | /
O=C(Nc1ccc(Cl)cc1)Nc1nnc(CSc2ccc(Cl)cc2)s1 | 1% | 2% | ? | / | 8% | 23%
CCOC(=O)COc1ccccc1/C=N\NC(=O)c1cc2c(ccc3ccccc32)o1 | / | -23% | 0% | 28µM* | 3% | -8%
Cc1ccc(S(=O)(=O)Nc2ccccc2CNc2cccc(C)n2)cc1 | 0% | 16% | 6% | -4% | -7% | 7%
CCOC(=O)c1c(NC(=O)c2ccc(S(=O)(=O)N(CCOC)CCOC)cc2)sc2c1CC(C)(C)NC2(C)C | ? | / | 3% | 2% | / | /
CCC1C(=O)C(CC)C(c2ccccc2)NC1c1ccccc1 (stereo unspecified) | / | 0.28µM* | ? | / | 1% | -13%
C=CCN(CC=C)S(=O)(=O)c1ccc(NC(=S)NC(=O)c2ccco2)cc1 | -1% | 0% | -1% | 1% | ? | -20%
O=C(c1ccc(Cl)cc1)c1oc2ccccc2c1CS(=O)c1ccccc1 (stereo unspecified) | -1% | 34% | -2%[38.3 µM] | -2% | -24% | 45µM*
O=C(CNC(=O)c1ccc(F)cc1)OCc1cc(=O)n2nc(C3CC3)sc2n1 | 0% | / | 0% | -6% | / | /
C/C(CCC12CC3CC(CC(C3)C1)C2)=N\NC(N)=S | ? | 1.3µM* | -1%[38.3 µM] | 1% | 4.5µM* | ?
CCCCn1c(N)c(N(CCOC)C(=O)c2cc(-c3ccc(C)cc3)nc3ccccc23)c(=O)[nH]c1=O | / | / | 2% | ? | / | /
CCOC(=O)c1sc(NC(=O)CCN2CCCCCC2)c(C(=O)OCC)c1C | ? | 11µM* | 1% | / | ? | 13%
CCOC(=O)c1[nH]c2ccc(OC)cc2c1NC(=O)CCN1CCSCC1 | -6% | 6% | 1% | 13µM* | -1% | 4%
O=C(CCl)Nc1ccc(N=Nc2ccccc2)cc1 | 0% | ? | -1% | 1% | ? | ?
Cc1ccc(C)c(N2CCN(C(=O)c3ccc(Cn4c(=S)[nH]c5ccc(N6CCOCC6)cc5c4=O)cc3)CC2)c1 | -2% | 2.8µM* | 4% | / | -5% | 4%
O=C1N/C(=N\S(=O)(=O)Cc2ccccc2)S/C1=C/c1cc([N+](=O)[O-])ccc1O | 0% | 1% | 0% | 2% | -6% | 28µM*
Cc1oc(-c2ccccc2NC(=O)C2CCCO2)nc1CNC(=O)c1cc(F)c(F)cc1F (stereo unspecified) | / | / | 2% | / | / | /
C=C1c2ccccc2O[C@H](C(=O)OCC)[C@@H]1CCC(C)C (tested in a mixture with another compound) | -2% | ? | / | / | -3% | 0%
CCc1nc2ccc(C(=O)NCCc3ccc(OC)c(OC)c3)cc2nc1CC | 1% | 3% | 1% | 1% | 2% | 1%
CC(=O)O[C@H](C(=O)O[C@@H]1C[C@@H](CCC[C@H]2O[C@H](C(=O)OC(C)C)CC[C@@H]2C)O[C@@H](CC#N)C1)c1ccccc1 | 1% | 3% | / | / | 3% | -3%
Cc1nc2c3ccccc3nc(SCC(=O)c3ccc(Cl)cc3)n2n1 | 0% | ? | ? | -3% | ? | ?
O=CN1CCN(C(=O)Cc2ccc([N+](=O)[O-])cc2)CC1 | 0% | 7% | -2% | 25µM* | -1% | 33%
CCOC(=O)c1sc2nc(Cc3ccc(Cl)cc3)[nH]c(=S)c2c1C | -2% | 2.8µM* | 11% | -1% | ? | 16%
Cc1ccc(-c2ccc(CCC(=O)O)n2-c2ccc(C(=O)O)cc2)cc1 | / | 42% | 0% | -7% | -6% | 56µM*
NNC(=S)NCc1ccco1 | 0% | 7.1µM* | 1% | -5% | ? | 40µM*
